Compounds without any hit were thinned out: in the full panel of roughly 79,000, 15% have a hit. The source made the active and inactive calls. Rule as the data show it: active = growth inhibition above about 70%; inactive = the rest.

A short description of one assay: NCI Yeast Anticancer Drug Screen. Data for the cln2 rad14 strain (AID 165).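 Also: 0% = growth equal to vehicle treated cultures.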 The settings on record: S. cerevisiae cln2 rad14 strain, at 50.0 µM, active compounds read high. The method, boiled down:
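Readout is yeast growth inhibition versus vehicle-treated controls, using a strain with cln2 and rad14 alterations exposed to compound.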
As for `C=C1C(=O)C2CCC1C2` (centres undefined), the growth inhibition was -3.2% (inactive).
Take `Nc1nnc2cc(F)ccc2n1`: the growth inhibition was 21.8% (inactive).
Still for that read-out and setting: next, `COC1(OC)C2(Cl)C(Cl)=C(Cl)C1(Cl)C1COCC12` (centres undefined): 12.8% (inactive).
On to `O=C(Nc1c(Cl)cc(Cl)cc1Cl)ON=C1CCCCC1`, for which the growth inhibition is 12.9% (inactive).
Same read-out and setting: next, `NNC(=O)N/N=C1\C(=O)N(c2nccs2)C(=O)C(=O)C1c1nc2ccccc2s1` (centres undefined): 10.8% (inactive); `CCCC(=O)CC(=O)c1ccccc1`: -13.6% (inactive).
With `COc1ccc(C2CC(c3ccccc3)=Nc3ccccc3S2)cc1` (centres undefined), the growth inhibition was -11.3% (inactive).
As for `CC1(C)CCC(C)(C)NC(=S)N1`, the growth inhibition is 1.9% (inactive).
Still for that read-out and setting: next, `O=C1C=C[C@H](O)[C@@]2(CO)O[C@@H]12`: -6.1% (inactive).
Still for that read-out and setting: next, `CC(=O)c1cccc(NS(=O)(=O)c2ccc(C)cc2)c1`: -36.7% (inactive); `C[n+]1cc2cc3c(cc2c2ccccc21)OCO3`: 13.1% (inactive).
On the same count and under the same terms, next, `O=C(O)Cc1ccccn1`: 14.1% (inactive); `CCCCCCCCCCCCCCCCCC(=O)NCCNC(=O)CCCCCCCCCCCCCCCCC`: 20.6% (inactive).
Take `C=CCc1cc(OC)c(O)c(OC)c1`: the growth inhibition is -7.55% (inactive).
On the same count and under the same terms, next, `C/C(=N\N=C(/C)c1cccc([N+](=O)[O-])c1)c1cccc([N+](=O)[O-])c1`: -10.3% (inactive); `CCOC(=O)CNC`: -4.5% (inactive); `CCC(=O)C1C(=O)c2ccccc2C1=O`: -13.8% (inactive).
Same read-out and setting: next, `Cc1cc(C(=O)NN)c(C#N)c(=O)[nH]1`: -17.5% (inactive); `CC(=O)O[C@H]1CC[C@]2(C)C3=C(C(=O)C[C@H]2C1(C)C)[C@]1(C)CC[C@H]([C@H](C)CCC(=O)O)[C@@]1(C)CC3=O`: 3.5% (inactive); `Cc1[nH]c(=S)[nH]c(=O)c1C`: -3.4% (inactive).
`CCOc1ccc(C(=O)O)cc1`: the growth inhibition is 4.85% (inactive).
Same read-out and setting: next, `O=[N+]([O-])c1c(O)c(CNCCCO)cc(CNCCCO)c1O`: 19.6% (inactive).
With `O=c1n(CC2CO2)c(=O)n(CC2CO2)n1CC1CO1` (centres undefined), the growth inhibition was 8.35% (inactive).
With `Nc1cc(F)ccc1[N+](=O)[O-]`, the growth inhibition was -26.2% (inactive).
On to `N#Cc1ccc2nc[nH]c2c1`, for which the growth inhibition was 19.4% (inactive).
Consider `Cc1cc(Cc2ccccc2)c(O)c(Cc2ccccc2)c1`, for which the growth inhibition is 38% (inactive).
In the case of `CC1CN(CCO)CC(C)O1` (centres undefined), the growth inhibition was 5% (inactive).
Take `Cc1ccc(/C=N/NC(N)=S)s1`: the growth inhibition was -41.5% (inactive).
As for `CC(=O)c1cccs1`, the growth inhibition is -20.1% (inactive).
For the molecule `COC1=C(OC)C(=O)C(SC/C=C(\C)CCCC(C)CCCC(C)CCCC(C)C)=CC1=O` (centres undefined), the growth inhibition was 16.6% (inactive).
Same read-out and setting: next, `Nc1nc(N)nc(N2CCCCC2)n1`: -41.2% (inactive).
Same read-out and setting: next, `CC(=O)[C@@]1(O)CC[C@H]2[C@@H]3CC[C@@H]4CC(=O)CC[C@]4(C)[C@H]3[C@@H](O)C[C@@]21C`: -51.6% (inactive); `NC(=O)N1CCOCC1`: -27.4% (inactive).
Still for that read-out and setting: next, `C=CCNC(=S)N/C=C(/C(=O)c1ccccc1)c1ccccc1`: -31.5% (inactive).
Take `Nc1ncnc2c1ncn2C1OC(CO)C2OC21` (centres undefined): the growth inhibition was 12.5% (inactive).
For the molecule `NC(=S)N/N=C/c1ccc(OC(=O)COc2ccccc2)cn1`, the growth inhibition is 7.45% (inactive).

The nature of the next assay: NCI Yeast Anticancer Drug Screen. Data for the bub3 strain (AID 167). The settings on record: S. cerevisiae bub3 mutant strain, at 50.0 µM, active compounds read high. In outline:
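Growth of a checkpoint-deficient yeast mutant is measured after compound exposure. Values represent inhibition relative to vehicle.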
For `C=C1C(=O)C2CCC1C2` (centres undefined), the growth inhibition is 7.8% (inactive).
Same read-out and setting: next, `Nc1nnc2cc(F)ccc2n1`: 11.7% (inactive).
Still for that read-out and setting: next, `COC1(OC)C2(Cl)C(Cl)=C(Cl)C1(Cl)C1COCC12` (centres undefined): 22.2% (inactive); `O=C(Nc1c(Cl)cc(Cl)cc1Cl)ON=C1CCCCC1`: 15.5% (inactive); `NNC(=O)N/N=C1\C(=O)N(c2nccs2)C(=O)C(=O)C1c1nc2ccccc2s1` (centres undefined): -5.15% (inactive).
For `CCCC(=O)CC(=O)c1ccccc1`, the growth inhibition is 5.85% (inactive).
Same read-out and setting: next, `COc1ccc(C2CC(c3ccccc3)=Nc3ccccc3S2)cc1` (centres undefined): 25.2% (inactive); `CC1(C)CCC(C)(C)NC(=S)N1`: 13.5% (inactive); `O=C1C=C[C@H](O)[C@@]2(CO)O[C@@H]12`: -13.7% (inactive).
On the same count and under the same terms, next, `CC(=O)c1cccc(NS(=O)(=O)c2ccc(C)cc2)c1`: -7.9% (inactive); `C[n+]1cc2cc3c(cc2c2ccccc21)OCO3`: 26.9% (inactive); `O=C1C=Cc2ccccc2/C1=C/c1[nH]c(=O)[nH]c1O`: -3% (inactive).
Same read-out and setting: next, `CCCCCC#CC(=O)O`: -7.3% (inactive); `O=C(O)Cc1ccccn1`: -28.8% (inactive); `CCCCCCCCCCCCCCCCCC(=O)NCCNC(=O)CCCCCCCCCCCCCCCCC`: 1.5% (inactive).
With `C=CCc1cc(OC)c(O)c(OC)c1`, the growth inhibition was 0.75% (inactive).
`C/C(=N\N=C(/C)c1cccc([N+](=O)[O-])c1)c1cccc([N+](=O)[O-])c1`: the growth inhibition was 16.4% (inactive).
The same measure, in the same setting: next, `CCOC(=O)CNC`: 10.3% (inactive); `CCC(=O)C1C(=O)c2ccccc2C1=O`: 6.1% (inactive).
For the molecule `Cc1cc(C(=O)NN)c(C#N)c(=O)[nH]1`, the growth inhibition is 2.6% (inactive).
Take `CC(=O)O[C@H]1CC[C@]2(C)C3=C(C(=O)C[C@H]2C1(C)C)[C@]1(C)CC[C@H]([C@H](C)CCC(=O)O)[C@@]1(C)CC3=O`: the growth inhibition is 2.05% (inactive).
Turning to `Cc1[nH]c(=S)[nH]c(=O)c1C`, the growth inhibition is -34.4% (inactive).
The same measure, in the same setting: next, `CCOc1ccc(C(=O)O)cc1`: 8.2% (inactive); `O=[N+]([O-])c1c(O)c(CNCCCO)cc(CNCCCO)c1O`: 25.9% (inactive).
Same read-out and setting: next, `O=c1n(CC2CO2)c(=O)n(CC2CO2)n1CC1CO1` (centres undefined): -26.7% (inactive).
`Nc1cc(F)ccc1[N+](=O)[O-]`: the growth inhibition was -8.75% (inactive).
On to `N#Cc1ccc2nc[nH]c2c1`, for which the growth inhibition was -15.4% (inactive).
Still for that read-out and setting: next, `Cc1cc(Cc2ccccc2)c(O)c(Cc2ccccc2)c1`: 12.3% (inactive); `CC1CN(CCO)CC(C)O1` (centres undefined): -1.15% (inactive).
For `Cc1ccc(/C=N/NC(N)=S)s1`, the growth inhibition was -12.8% (inactive).
Consider `CC(=O)c1cccs1`, for which the growth inhibition is -3.35% (inactive).
`COC1=C(OC)C(=O)C(SC/C=C(\C)CCCC(C)CCCC(C)CCCC(C)C)=CC1=O` (centres undefined): the growth inhibition was -52.6% (inactive).
The same measure, in the same setting: next, `Nc1nc(N)nc(N2CCCCC2)n1`: -4.25% (inactive); `CC(=O)[C@@]1(O)CC[C@H]2[C@@H]3CC[C@@H]4CC(=O)CC[C@]4(C)[C@H]3[C@@H](O)C[C@@]21C`: 11.1% (inactive).
On to `NC(=O)N1CCOCC1`, for which the growth inhibition is -14.3% (inactive).
`C=CCNC(=S)N/C=C(/C(=O)c1ccccc1)c1ccccc1`: the growth inhibition is -20.4% (inactive).
In the case of `Nc1ncnc2c1ncn2C1OC(CO)C2OC21` (centres undefined), the growth inhibition was -5.95% (inactive).
On to `NC(=S)N/N=C/c1ccc(OC(=O)COc2ccccc2)cn1`, for which the growth inhibition is -11% (inactive).

The record behind these values is PubChem BioAssay (NCI).
